In publication PMC5540273 (PLoS ONE, 2017):
Values joined by “and” are separate entries in the source; they are usually repeats but may differ in a detail not shown here. Identical values can stand only once. Like-named read-outs stand apart in the source and are kept apart here.

Legend:
Details in all cases: n = 1
PIM1 = tested on: PIM1
PIM2 = tested on: PIM2
PIM3 = tested on: PIM3
PIP5K1A = tested on: PIP5K1A
PIP5K1C = tested on: PIP5K1C
PIP5K2B = tested on: PIP5K2B
PIP5K2C = tested on: T1, PIP5K2C
T1 construct: gene PIP4K2C

PKAC-alpha = tested on: T2, PKAC-alpha
T2 construct: gene PRKACA

PKAC-beta = tested on: T3, PKAC-beta
T3 construct: gene PRKACB

PKMYT1 = tested on: PKMYT1
PKN1 = tested on: PKN1
PKN2 = tested on: PKN2
PLK1 = tested on: PLK1
PLK2 = tested on: PLK2
PLK3 = tested on: PLK3
PLK4 = tested on: PLK4
PRKCD = tested on: PRKCD
PRKCE = tested on: PRKCE
PRKCH = tested on: PRKCH
PRKCI = tested on: PRKCI
[1] = concentration: 1 μM, replicates: in singlicate
[2] = concentration: 1 μM,replicates: in singlicate, 1 µM
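Further: KINOMEscan kinase panel screen.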

CC1=C(C(=O)Nc2cc3cn[nH]c3cc2F)C(c2ccc(C(F)(F)F)cc2)CC(=O)N1 (centres unmarked) [GSK429286]
%Inh (PIM1; [1]): 0%
%Inh (PIM2; [1]): 0%
%Inh (PIM3; [1]): 0%
%Inh (PIP5K1A; [1]): 0%
%Inh (PIP5K1C; [1]): 10%
%Inh (PIP5K2B; [1]): 17%
%Inh (PIP5K2C; [1]): 11%
%Inh (PKAC-alpha; [1]): 45%
%Inh (PKAC-beta; [1]): 60%
%Inh (PKMYT1; [1]): 17%
%Inh (PKN1; [1]): 56%
%Inh (PKN2; [1]): 0%
%Inh (PLK1; [1]): 0%
%Inh (PLK2; [1]): 0%
%Inh (PLK3; [1]): 0%
%Inh (PLK4; [1]): 0%
%Inh (PRKCD; [1]): 0%
%Inh (PRKCE; [1]): 0%
%Inh (PRKCH; [1]): 0%
%Inh (PRKCI; [1]): 19%

CSc1nn2c(=O)cc(N3CCOCC3)nc2n1Cc1cccc(C(F)(F)F)c1C [GSK2363608]
%Inh (PIM1; [2]): 0% and 34%
%Inh (PIM2; [1]): 0%
%Inh (PIM3; [2]): 0% and 27%
%Inh (PIP5K1A; [1]): 0%
%Inh (PIP5K1C; [2]): 30% and 0%
%Inh (PIP5K2B; [2]): 1% and 4%
%Inh (PIP5K2C; [2]): 6% and 8%
%Inh (PKAC-alpha; [2]): 50% and 0%
%Inh (PKAC-beta; [2]): 64% and 0%
%Inh (PKMYT1; [2]): 13% and 19%
%Inh (PKN1; [2]): 14% and 0%
%Inh (PKN2; [1]): 0%
%Inh (PLK1; [2]): 25% and 8%
%Inh (PLK2; [1]): 0%
%Inh (PLK3; [1]): 0%
%Inh (PLK4; [2]): 11% and 0%
%Inh (PRKCD; [1]): 0%
%Inh (PRKCE; [2]): 18% and 0%
%Inh (PRKCH; [2]): 20% and 0%
%Inh (PRKCI; [2]): 13% and 18%

Cn1ccc2ncnc(Oc3ccc(Nc4nc5ccccc5[nH]4)cc3)c21
%Inh (PIM1; [1]): 0%
%Inh (PIM2; [1]): 0%
%Inh (PIM3; [1]): 0%
%Inh (PIP5K1A; [1]): 0%
%Inh (PIP5K1C; [1]): 25%
%Inh (PIP5K2B; [1]): 26%
%Inh (PIP5K2C; [1]): 16%
%Inh (PKAC-alpha; [1]): 3%
%Inh (PKAC-beta; [1]): 0%
%Inh (PKMYT1; [1]): 18%
%Inh (PKN1; [1]): 0%
%Inh (PKN2; [1]): 0%
%Inh (PLK1; [1]): 0%
%Inh (PLK2; [1]): 0%
%Inh (PLK3; [1]): 0%
%Inh (PLK4; [1]): 62%
%Inh (PRKCD; [1]): 12%
%Inh (PRKCE; [1]): 0%
%Inh (PRKCH; [1]): 13%
%Inh (PRKCI; [1]): 0%

CS(=O)(=O)c1ccc(-c2nc3n(c2-c2ccncc2)CCC3)cc1 [SKF-105942]
%Inh (PIM1; [1]): 0%
%Inh (PIM2; [1]): 0%
%Inh (PIM3; [1]): 0%
%Inh (PIP5K1A; [1]): 4%
%Inh (PIP5K1C; [1]): 13%
%Inh (PIP5K2B; [1]): 21%
%Inh (PIP5K2C; [1]): 7%
%Inh (PKAC-alpha; [1]): 0%
%Inh (PKAC-beta; [1]): 0%
%Inh (PKMYT1; [1]): 0%
%Inh (PKN1; [1]): 8%
%Inh (PKN2; [1]): 0%
%Inh (PLK1; [1]): 0%
%Inh (PLK2; [1]): 22%
%Inh (PLK3; [1]): 0%
%Inh (PLK4; [1]): 11%
%Inh (PRKCD; [1]): 0%
%Inh (PRKCE; [1]): 18%
%Inh (PRKCH; [1]): 1%
%Inh (PRKCI; [1]): 2%

COc1cc2nccc(Nc3ccc(NC(=O)c4ccc(C)cc4)c(O)c3)c2cc1OC.Cl [GW440132]
%Inh (PIM1; [1]): 0%
%Inh (PIM2; [1]): 0%
%Inh (PIM3; [1]): 0%
%Inh (PIP5K1A; [1]): 0%
%Inh (PIP5K1C; [1]): 50%
%Inh (PIP5K2B; [1]): 0%
%Inh (PIP5K2C; [1]): 4%
%Inh (PKAC-alpha; [1]): 12%
%Inh (PKAC-beta; [1]): 0%
%Inh (PKMYT1; [1]): 4%
%Inh (PKN1; [1]): 0%
%Inh (PKN2; [1]): 0%
%Inh (PLK1; [1]): 0%
%Inh (PLK2; [1]): 0%
%Inh (PLK3; [1]): 0%
%Inh (PLK4; [1]): 13%
%Inh (PRKCD; [1]): 24%
%Inh (PRKCE; [1]): 0%
%Inh (PRKCH; [1]): 17%
%Inh (PRKCI; [1]): 12%

Cc1cccc(-c2nc(-c3ccc(S(C)(=O)=O)cc3)sc2-c2ccnc(NCCc3ccccc3)c2)c1
%Inh (PIM1; [1]): 0%
%Inh (PIM2; [1]): 9%
%Inh (PIM3; [1]): 0%
%Inh (PIP5K1A; [1]): 2%
%Inh (PIP5K1C; [1]): 17%
%Inh (PIP5K2B; [1]): 22%
%Inh (PIP5K2C; [1]): 7%
%Inh (PKAC-alpha; [1]): 0%
%Inh (PKAC-beta; [1]): 17%
%Inh (PKMYT1; [1]): 0%
%Inh (PKN1; [1]): 6%
%Inh (PKN2; [1]): 13%
%Inh (PLK1; [1]): 0%
%Inh (PLK2; [1]): 5%
%Inh (PLK3; [1]): 0%
%Inh (PLK4; [1]): 7%
%Inh (PRKCD; [1]): 8%
%Inh (PRKCE; [1]): 0%
%Inh (PRKCH; [1]): 14%
%Inh (PRKCI; [1]): 6%

Cc1ccc(NC(=O)Nc2cccc(C(F)(F)F)c2)cc1 [GSK955403]
%Inh (PIM1; 1 µM): 5%
%Inh (PIM2; 1 µM): 15%
%Inh (PIM3; 1 µM): 21%
%Inh (PIP5K1A; 1 µM): 0%
%Inh (PIP5K1C; 1 µM): 0%
%Inh (PIP5K2B; 1 µM): 0%
%Inh (PIP5K2C; 1 µM): 0%
%Inh (PKAC-alpha; 1 µM): 14%
%Inh (PKAC-beta; 1 µM): 14%
%Inh (PKMYT1; 1 µM): 0%
%Inh (PKN1; 1 µM): 16%
%Inh (PKN2; 1 µM): 0%
%Inh (PLK1; 1 µM): 0%
%Inh (PLK2; 1 µM): 0%
%Inh (PLK3; 1 µM): 0%
%Inh (PLK4; 1 µM): 9%
%Inh (PRKCD; 1 µM): 8%
%Inh (PRKCE; 1 µM): 0%
%Inh (PRKCH; 1 µM): 0%
%Inh (PRKCI; 1 µM): 11%
